Assay results as given in the supplement of paper PMC6555819.

What follows are sequences tested on VDR:RXRa (NR concentration 270 nM, RXRa partner concentration 90 nM) (assay: PBM binding z-score (relative to random genomic background probes); higher = stronger binding; sequences stand for … in GC…GCGATTGACAGCGTAGAATGAAGG).
Description: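 Protein-binding microarray (Agilent 4x180K custom design, double-stranded 60-nt probes: 5' GC cap, 34-nt variable region, 24-nt constant primer region; full probe sequence given). Purified or IVT nuclear receptor:RXRα heterodimers (3:1 NR:RXRα, mostly 270:90 nM) or homodimers were incubated for 1 h in PBS with 2% milk and no ligand, then detected with Alexa488 antibodies. Fluorescence from o1-orientation probes (~5 replicates averaged) was converted to z-scores against 500 random hg19 background probes. Variable regions are seed direct-repeat (DR0–DR5) sites, all their single-nucleotide variants and half-site ablations.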

Sequence	PBM binding z-score
GCGACTGGGGCGAAGCAGGTTACCATAAGGTTGG	-0.549
CTCGAAAGGTCGGTTGAGGTGATTATACGGATAA	3.1
TCTATTAGTAGATTAGGGCAACCGAAACAGCGGA	0.247
ATACCAAGGTGATCGTGAGGTCGGTGATACTAAC	0.863
AGAATGCGGTTATTAAGATCAGGGAATTGCGGTC	-0.302
TTACCAAGGTGAAGGTCGTAGATCCCTCTGTAGA	0.681
TCTTGTAGATGAAAGGTTAAGAAAGCCGAAGCCT	1.06
ATCGAAAGGTCGTGAGTTGAGTATACAGAAAGGC	3.51
TCATATAGGTAAATGCTAGGTAAAAGTCCGATCT	0.968
CGAACGAGGGCATGAGCTGATAGCAAATGCCGAT	0.355
TCTCGGAGGACACGATGGTCAGAGCTTTCCAGAG	-0.133
CATACTGGGCCAAAAAGGTCATTGATGCCGATAA	5.08
CCTAGCAGGCCAGGGTCACTTAAGCATTTCGCTT	2.3
ACTAGAAGGCCAAGTTTGGGTCACTCAAACAAAG	1.28
CCTAGATGGTCAAGGTCACACACGCTATAGGTAC	4.15
TCTGCTAGGTCAACGATGATCAGCTAATCTGCTA	1.17
CTTCGGAGGACAACAGGAGGTCAGAGCTGCCAGA	2.12
CCTTACGTGTCACTCCAGGTTATAGCATCGGAGT	1.33
TCTTGTAGATCAATAGAGCTTAAGAAAGTGCGCT	-0.108
CCGACCGGGGCAGAAAGGTTACCATACCATCCGG	1.5

Sequence	PBM binding z-score
TCTTGTAGATCAAAAGGAGGTTAAGAAAGATCGA	0.807
CGTCAAAGTTCAAGGTAGCGTAACAGAAAGCAGC	3.68
CTCCAAAGGTCGTGCTCAGGTGAGTATACCAAAC	3.59
GGAACGAGGGCAAGTCGATAGCAGAGTTTGATGG	0.364
CGAACTAGGTCATTGACAAGACAGTGAATAGTAA	1.89
CCTACTGGGCCAAAGGTCATTTATTCCAATGCTC	4.34
TCATATAGGTAATACAGGTGAAAGGCGGCATCTA	1.17
CCGACTGAGGCAAGGTTACCATAACGCACAGCCA	0.0737
CGAAGGAGGGCATGAGTTGATAGCAAATGCCGAT	0.513
TCTGCTAGGTCAGCTGGTCAGCTAACGAGCTGCC	0.12
TCTGCTAGGTCAGTTGGTCAGCCAACGAGCTGCC	-0.0135
TCGAGTAGGTTACCACTGGGGCATTCAGCTTTCT	-0.368
GCATATAGGTAATGCAAGGTGAAAGTCCGATTGT	0.358
TCTGCTAGGTCGGTTGGTCAGCTAACGAGCTGCC	-0.462
TCTCGTAGATCAAGCAGGTTAAGAAAGCCTGAGT	-0.00505
CAAACTAGGTCACAGAGGCCAAAGTCCGTGCGTA	6.5
CCTACTGAGCCAAAAAGGTCATTGATGCCGATAA	4.58
ATCTCTACGTAAGACTCAGTTCAGTGAAGAACGC	0.645
AGAAAGAGGTTATACGTAGATCAGGGAAGAAAGT	1.4
AATACAGGGTCCCTAGGCCAGAGTAGGTACGAAT	-0.389
